Measurements published in paper PMC7862700, “An all-to-all approach to the identification of sequence-specific readers for epigenetic DNA modifications on cytosine”.

How the values were obtained:
Experiment in all cases: DAPPL (digital affinity profiling via proximity ligation, sequencing); 10 mM Tris-HCl pH 7.5, 50 mM NaCl, 1 mM DTT, 4% glycerol, room temperature, 30 min; GST-TFs on glutathione beads, 16-mer random dsDNA library, 0.1% formaldehyde crosslink after washing; high values mean tight binding
Details in all cases: protein: recombinant; tags: N-terminal GST; dsDNA, one strand shown
[1] = molecular target: T1, FLI1 (Homo sapiens, UniProt Q01543 1-452)
T1 sequence: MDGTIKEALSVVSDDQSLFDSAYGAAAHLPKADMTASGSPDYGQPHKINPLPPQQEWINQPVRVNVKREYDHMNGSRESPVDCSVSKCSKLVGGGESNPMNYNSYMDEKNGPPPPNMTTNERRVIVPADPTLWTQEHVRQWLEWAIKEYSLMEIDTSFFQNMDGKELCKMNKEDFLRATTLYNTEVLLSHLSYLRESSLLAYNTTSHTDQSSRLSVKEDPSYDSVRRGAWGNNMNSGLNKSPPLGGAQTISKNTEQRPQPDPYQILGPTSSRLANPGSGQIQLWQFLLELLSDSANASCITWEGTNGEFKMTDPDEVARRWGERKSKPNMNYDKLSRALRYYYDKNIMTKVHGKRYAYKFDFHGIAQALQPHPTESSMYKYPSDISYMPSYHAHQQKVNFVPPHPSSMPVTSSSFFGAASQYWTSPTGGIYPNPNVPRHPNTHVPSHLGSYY
Summary of the method: (§1)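 Binding signal is each hexamer's read frequency for a factor divided by its frequency in the tag-only sample. The factors were GST-fused human transcription factors from yeast, captured on glutathione beads, DNA-barcoded and pooled with that sample. Pools were incubated with 200 nmole of a random double-stranded 16-mer DNA library in Tris/NaCl/DTT/glycerol buffer at room temperature for 30 min, then washed, crosslinked with 0.1% formaldehyde, proximity-ligated with BsaI/T4 ligase (1 h, 37 °C), PCR-amplified and sequenced on an Illumina NextSeq500.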

[2] = molecular target: T2, ELK1 (Homo sapiens, UniProt P19419 1-428)
T2 sequence: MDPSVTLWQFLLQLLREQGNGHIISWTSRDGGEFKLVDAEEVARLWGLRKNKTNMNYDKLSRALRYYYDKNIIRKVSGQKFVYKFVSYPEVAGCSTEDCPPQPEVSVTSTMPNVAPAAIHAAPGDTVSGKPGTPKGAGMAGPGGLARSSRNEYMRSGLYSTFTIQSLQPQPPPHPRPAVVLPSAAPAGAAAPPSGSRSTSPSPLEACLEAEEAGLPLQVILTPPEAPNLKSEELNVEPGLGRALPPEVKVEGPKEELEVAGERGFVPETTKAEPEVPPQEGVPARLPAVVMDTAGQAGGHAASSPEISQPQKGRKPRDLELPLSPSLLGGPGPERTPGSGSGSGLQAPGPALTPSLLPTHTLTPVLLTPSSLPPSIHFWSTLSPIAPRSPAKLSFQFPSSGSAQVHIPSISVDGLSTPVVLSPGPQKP
Summary of the method: as §1

[3] = molecular target: T3, GABPA (Homo sapiens, UniProt Q06546 1-454)
T3 sequence: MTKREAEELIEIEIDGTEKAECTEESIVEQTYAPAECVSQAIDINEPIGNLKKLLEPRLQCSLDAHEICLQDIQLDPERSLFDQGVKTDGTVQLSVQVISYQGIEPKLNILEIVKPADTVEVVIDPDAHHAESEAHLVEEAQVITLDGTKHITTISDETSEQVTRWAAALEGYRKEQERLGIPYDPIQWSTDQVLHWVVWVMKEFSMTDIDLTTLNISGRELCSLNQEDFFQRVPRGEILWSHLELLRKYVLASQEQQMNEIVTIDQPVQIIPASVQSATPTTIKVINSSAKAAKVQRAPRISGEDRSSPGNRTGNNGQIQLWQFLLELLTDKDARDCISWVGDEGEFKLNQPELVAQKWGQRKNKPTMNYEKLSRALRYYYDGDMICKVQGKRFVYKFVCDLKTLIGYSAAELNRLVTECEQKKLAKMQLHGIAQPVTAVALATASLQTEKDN
Summary of the method: as §1

[4] = molecular target: T4, ERG (Homo sapiens, UniProt P11308 1-479)
T4 sequence: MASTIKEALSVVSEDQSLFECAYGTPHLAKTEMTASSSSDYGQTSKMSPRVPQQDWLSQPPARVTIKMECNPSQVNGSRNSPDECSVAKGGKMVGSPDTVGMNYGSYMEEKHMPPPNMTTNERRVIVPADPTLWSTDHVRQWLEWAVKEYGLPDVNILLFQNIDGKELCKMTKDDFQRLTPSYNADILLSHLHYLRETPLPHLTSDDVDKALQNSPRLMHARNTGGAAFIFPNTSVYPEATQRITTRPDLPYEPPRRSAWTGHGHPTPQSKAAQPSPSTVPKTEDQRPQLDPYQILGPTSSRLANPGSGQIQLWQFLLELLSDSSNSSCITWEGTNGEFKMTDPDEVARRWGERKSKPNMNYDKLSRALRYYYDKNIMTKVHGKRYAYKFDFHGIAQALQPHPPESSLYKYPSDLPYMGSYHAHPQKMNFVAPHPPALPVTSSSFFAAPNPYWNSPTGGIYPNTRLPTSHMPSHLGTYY
Summary of the method: as §1

[5] = molecular target: ELF1 (Homo sapiens, UniProt P32519 1-619)
ELF1, sequence (P32519 whole entry): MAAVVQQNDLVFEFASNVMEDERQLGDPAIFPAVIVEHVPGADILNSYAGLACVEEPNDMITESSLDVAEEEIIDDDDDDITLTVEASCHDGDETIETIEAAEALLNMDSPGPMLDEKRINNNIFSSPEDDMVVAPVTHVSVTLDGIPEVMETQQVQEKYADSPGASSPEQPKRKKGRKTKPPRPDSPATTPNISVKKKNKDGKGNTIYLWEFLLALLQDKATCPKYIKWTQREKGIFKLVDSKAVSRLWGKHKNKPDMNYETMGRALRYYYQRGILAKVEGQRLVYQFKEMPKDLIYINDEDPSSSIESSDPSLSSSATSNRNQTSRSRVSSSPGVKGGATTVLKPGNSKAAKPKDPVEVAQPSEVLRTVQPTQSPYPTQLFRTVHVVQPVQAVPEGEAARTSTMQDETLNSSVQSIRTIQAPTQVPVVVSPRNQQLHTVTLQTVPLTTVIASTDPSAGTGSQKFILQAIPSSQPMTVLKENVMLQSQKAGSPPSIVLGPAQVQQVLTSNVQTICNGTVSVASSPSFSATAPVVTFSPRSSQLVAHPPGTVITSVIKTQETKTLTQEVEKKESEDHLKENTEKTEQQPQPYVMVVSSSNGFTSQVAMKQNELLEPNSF
Summary of the method: as §1

[6] = molecular target: T5, EHF (Homo sapiens, UniProt Q9NZC4 1-300)
T5 sequence: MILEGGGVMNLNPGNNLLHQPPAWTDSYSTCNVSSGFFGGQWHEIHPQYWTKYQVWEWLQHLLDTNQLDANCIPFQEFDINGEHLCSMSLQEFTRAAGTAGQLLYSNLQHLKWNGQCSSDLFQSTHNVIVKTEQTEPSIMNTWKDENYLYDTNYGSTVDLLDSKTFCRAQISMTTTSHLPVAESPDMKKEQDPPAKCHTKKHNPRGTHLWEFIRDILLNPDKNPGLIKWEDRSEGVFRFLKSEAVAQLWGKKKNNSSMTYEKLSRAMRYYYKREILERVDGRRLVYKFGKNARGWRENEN
Summary of the method: as §1

[7] = molecular target: SPI1 (Homo sapiens, UniProt P17947 1-270)
Summary of the method: as §1

[8] = molecular target: SPIB (Homo sapiens, UniProt Q01892 1-262)
SPIB, sequence (Q01892 whole entry): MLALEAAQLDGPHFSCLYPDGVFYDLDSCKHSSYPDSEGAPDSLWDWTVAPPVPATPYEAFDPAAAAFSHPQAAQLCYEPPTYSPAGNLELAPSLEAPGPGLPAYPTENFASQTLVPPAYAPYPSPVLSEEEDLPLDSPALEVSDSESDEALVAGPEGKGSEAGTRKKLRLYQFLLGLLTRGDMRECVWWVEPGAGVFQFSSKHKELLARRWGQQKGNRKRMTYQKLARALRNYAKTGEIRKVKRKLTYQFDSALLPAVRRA
Summary of the method: as §1

[9] = molecular target: T6, ELK3 (Homo sapiens, UniProt P41970 1-407)
T6 sequence: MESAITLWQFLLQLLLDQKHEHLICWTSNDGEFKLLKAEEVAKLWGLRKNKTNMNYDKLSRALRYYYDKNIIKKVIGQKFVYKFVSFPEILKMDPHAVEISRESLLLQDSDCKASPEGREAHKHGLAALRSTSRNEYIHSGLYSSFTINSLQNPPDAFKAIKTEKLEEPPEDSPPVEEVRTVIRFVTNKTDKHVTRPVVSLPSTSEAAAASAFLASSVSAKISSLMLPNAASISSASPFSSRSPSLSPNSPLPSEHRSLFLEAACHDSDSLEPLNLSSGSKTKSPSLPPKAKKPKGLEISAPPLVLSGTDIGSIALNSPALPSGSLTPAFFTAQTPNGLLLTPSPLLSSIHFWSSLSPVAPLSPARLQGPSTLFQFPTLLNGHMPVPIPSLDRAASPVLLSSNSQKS
Summary of the method: as §1

| Sequence | binding signal [1] | binding signal [2] | binding signal [3] | binding signal [4] | binding signal [5] | binding signal [6] | binding signal [7] | binding signal [8] | binding signal [9] |
| --- | --- | --- | --- | --- | --- | --- | --- | --- | --- |
| CGTCTT | 1.46 fold enrichment (6-mer frequency, TF over GST control) | 1.43 fold enrichment (6-mer frequency, TF over GST control) | 1.33 fold enrichment (6-mer frequency, TF over GST control) | 1.37 fold enrichment (6-mer frequency, TF over GST control) | 1.35 fold enrichment (6-mer frequency, TF over GST control) | 1.41 fold enrichment (6-mer frequency, TF over GST control) | 1.45 fold enrichment (6-mer frequency, TF over GST control) | 1.5 fold enrichment (6-mer frequency, TF over GST control) | 1.28 fold enrichment (6-mer frequency, TF over GST control) |
| GCAACT | 1.22 fold enrichment (6-mer frequency, TF over GST control) | 1.19 fold enrichment (6-mer frequency, TF over GST control) | 1.19 fold enrichment (6-mer frequency, TF over GST control) | 1.33 fold enrichment (6-mer frequency, TF over GST control) | 1.29 fold enrichment (6-mer frequency, TF over GST control) | 1.2 fold enrichment (6-mer frequency, TF over GST control) | 1.23 fold enrichment (6-mer frequency, TF over GST control) | 1.22 fold enrichment (6-mer frequency, TF over GST control) | 1.14 fold enrichment (6-mer frequency, TF over GST control) |
| CGACTT | 1.84 fold enrichment (6-mer frequency, TF over GST control) | 1.85 fold enrichment (6-mer frequency, TF over GST control) | 1.58 fold enrichment (6-mer frequency, TF over GST control) | 1.84 fold enrichment (6-mer frequency, TF over GST control) | 1.69 fold enrichment (6-mer frequency, TF over GST control) | 1.8 fold enrichment (6-mer frequency, TF over GST control) | 1.9 fold enrichment (6-mer frequency, TF over GST control) | 1.79 fold enrichment (6-mer frequency, TF over GST control) | 1.94 fold enrichment (6-mer frequency, TF over GST control) |
| GGTCTA | 1.12 fold enrichment (6-mer frequency, TF over GST control) | 1.05 fold enrichment (6-mer frequency, TF over GST control) | 1.06 fold enrichment (6-mer frequency, TF over GST control) | 1.08 fold enrichment (6-mer frequency, TF over GST control) | 1.05 fold enrichment (6-mer frequency, TF over GST control) | 1.23 fold enrichment (6-mer frequency, TF over GST control) | 1.02 fold enrichment (6-mer frequency, TF over GST control) | 1.05 fold enrichment (6-mer frequency, TF over GST control) | 1.24 fold enrichment (6-mer frequency, TF over GST control) |
